An excerpt weighted towards active compounds, which were near 2% of everything screened.
S1P2 blocker: antagonists of human S1P2 receptor; O95136; inhibition, % at 5 µM; cell-based S1P2 antagonist assay, inhibition at 5 uM; AID 736; actives 0.21% (n = 97,000); in the data active means inhibition above about 45%;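 further: CRE beta-lactamase reporter cells expressing human S1P2 stimulated with S1P; 0% = agonist at EC80 alone and 100% = agonist plus reference antagonist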
Target sequence (O95136 whole entry, looked up): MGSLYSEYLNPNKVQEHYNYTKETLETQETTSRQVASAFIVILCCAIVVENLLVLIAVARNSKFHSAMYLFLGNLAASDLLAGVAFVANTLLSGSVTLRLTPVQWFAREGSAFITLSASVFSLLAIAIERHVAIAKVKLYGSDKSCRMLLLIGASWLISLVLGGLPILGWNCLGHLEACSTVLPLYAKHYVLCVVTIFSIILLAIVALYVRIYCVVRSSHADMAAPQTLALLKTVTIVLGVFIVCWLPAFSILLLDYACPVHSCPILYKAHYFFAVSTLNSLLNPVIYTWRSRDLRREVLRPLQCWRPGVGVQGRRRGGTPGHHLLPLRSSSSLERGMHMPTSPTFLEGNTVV
GALR2 ag: agonists of human galanin receptor 2 (GALR2); O43603; GALR2-expressing cells, agonist activation read-out; activation, % (no concentration beside the values); actives 0.48% (n = 140,000); in the data active means activation above about 5%, passing the limit was not always enough;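 further: 0% = vehicle buffer wells and 100% = reference agonist at full effect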
GALR2 blocker: blocks the human galanin receptor 2 | O43603 | actives 0.39% (n = 140,000) | inhibition, % at 4 µM | GALR2-expressing cells, antagonist mode | AID 828;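 further: cells stimulated with galanin 1-16 at roughly its EC80; 0% = agonist challenge control and 100% = basal control without agonist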
S1P2 agonist: agonists of human S1P2 receptor; S1P2-expressing cell line, agonist reporter read-out; activation, % at 4.5 µM; actives 0.46% (n = 97,000); in the data active means activation above about 16%;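 further: 0% = vehicle low control and 100% = maximal reference agonist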
PLAP activator: human PLAP activation; P05187; purified PLAP enzyme, luminescent substrate read-out; hits give high values; activation fold at 20 µM; actives 1.2% (n = 96,000); AID 696; in the data active means activation fold above about 2
GALR2 blk conf: confirmation of human galanin receptor 2 (GALR2) antagonists; GALR2-expressing cells, antagonist mode, inhibition; inhibition, % at 4 µM; shares compounds with GALR2 blocker; actives 60% (n = 480);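 further: cells stimulated with galanin at about its EC80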
BLA inhib ctr: beta-lactamase inhibition, GALR2 counterscreen. shares compounds with GALR2 blocker. CHO NFAT-BLA reporter, beta-lactamase FRET, thapsigargin-stimulated. inhibition, % at 4.2 µM. actives 36% (n = 480);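 active means inhibition above the mean inhibition across tested compounds plus 3 SD, cut at about 27% in these data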;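 further: 0% = 500 nM thapsigargin stimulated wells and 100% = unstimulated BSA only wells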
An asterisk follows results filed as active. Unless noted, no stated cut-off is given here; in the data, active means inhibition above about 27%; inactive means the rest.

Screening C[N+]1=C(/C=C/Nc2ccccc2Cl)C(C)(C)c2ccccc21 returned GALR2 ag 0 and GALR2 blocker 4.
CC(=O)CSc1nnc(Cc2ccc3c(c2)OCO3)o1 was read as S1P2 blocker 13, GALR2 ag -2, GALR2 blocker 0 and S1P2 agonist -1.
`COc1ccc(NC(=O)/C(Cl)=C(/Cl)S(=O)(=O)Cc2ccccc2)cn1` gave S1P2 blocker 104*, GALR2 ag -2, GALR2 blocker 82*, S1P2 agonist -10, PLAP activator 0.8, GALR2 blk conf 92* and BLA inhib ctr 92*.
`O=C(OCn1ncc(Br)c(Br)c1=O)c1ccc(F)cc1` gave S1P2 blocker 54*, GALR2 ag -5, GALR2 blocker 79*, S1P2 agonist -2, PLAP activator 1, GALR2 blk conf 92* and BLA inhib ctr 95*.
COc1ccc(CC(=O)Nc2cccc(-c3nnc(-c4ccc(C)cc4)o3)c2)cc1OC was read as GALR2 ag -2 and GALR2 blocker 26.
C(=N\c1nccs1)/c1cccnc1 was read as S1P2 blocker 2, GALR2 ag -3, GALR2 blocker 14 and S1P2 agonist 0.
Screening CC(C)c1ccc(N(CC(=O)NCCSC(C)(C)C)S(C)(=O)=O)cc1 returned S1P2 blocker 6, GALR2 ag -2, GALR2 blocker -11, S1P2 agonist -2 and PLAP activator 1.6.
For COc1cc2c(cc1OC)C(C(=O)N1CCN(c3ccccc3)CC1)C(c1cccs1)N(C)C2=O (configuration not stated) the results were S1P2 blocker 2, GALR2 ag -1, GALR2 blocker -1, S1P2 agonist -1 and PLAP activator 1.8.
For c1ccc2c(c1)OCC(CNc1ncnc3sccc13)O2 (configuration not stated) the results were GALR2 ag 0, GALR2 blocker 42*, GALR2 blk conf 54* and BLA inhib ctr 11.
COC(=O)/C(=C/Nc1ccccc1)[N+](=O)[O-] was read as S1P2 blocker 14, GALR2 ag -2, GALR2 blocker 8, S1P2 agonist -4 and PLAP activator 1.
For COc1cccc(NC(=O)c2cc(OC)c(OC)c(OC)c2Br)c1 the results were GALR2 ag 0 and GALR2 blocker -26.
O=C(c1ccc(S(=O)(=O)c2ccc(F)cc2)c([N+](=O)[O-])c1)N1CCCCCC1 was read as GALR2 ag -1, GALR2 blocker 31*, GALR2 blk conf 37* and BLA inhib ctr 14.
C#CC(=O)N(c1cccc(OC)c1)C(C(=O)NC1CCCC1)c1cccs1 (configuration not stated) was read as S1P2 blocker 41, GALR2 ag -2, GALR2 blocker 62*, S1P2 agonist -8, PLAP activator 1.5, GALR2 blk conf 72* and BLA inhib ctr 58*.
`COc1ccc(C(=O)c2sc3nc(-c4ccccc4)ccc3c2N)cc1` gave GALR2 ag -2, GALR2 blocker 32*, GALR2 blk conf 42* and BLA inhib ctr 49*.
For CCOC(=O)C1CCCCN1Cc1ccccc1C(F)(F)F (configuration not stated) the results were GALR2 ag -1, GALR2 blocker 6 and PLAP activator 1.8.
For COc1ccc(NC(=O)CSc2nc3sc(C)c(C)c3c(=O)n2Cc2ccco2)cc1 the results were S1P2 blocker 7, GALR2 ag -2, GALR2 blocker -2, S1P2 agonist -12 and PLAP activator 0.8.
Screening CNC(=O)NC(=O)C(C)OC(=O)c1c2c(nc3ccccc13)/C(=C/c1cccs1)CC2 (configuration not stated) returned GALR2 ag 6.6*, GALR2 blocker 49*, GALR2 blk conf 41* and BLA inhib ctr 48*.
CN(/N=C\c1ccc(O)c(O)c1)c1nc(-c2ccccc2)cc(-c2ccccc2)n1 was read as GALR2 ag 0, GALR2 blocker 47*, GALR2 blk conf 64* and BLA inhib ctr 81*.
For Cc1cccc(NC(=S)NC(=O)c2ccco2)n1 the results were GALR2 ag -1 and GALR2 blocker 7.
`C=CCn1c(SCc2c(C)noc2C)nnc1C1COc2ccccc2O1` (configuration not stated) gave S1P2 blocker 0, GALR2 ag -2, GALR2 blocker -9, S1P2 agonist 1 and PLAP activator 0.8.
For O=C(/C=C/c1ccc(Cl)c([N+](=O)[O-])c1)Nc1ccc(NC(=O)c2ccco2)cc1 the results were GALR2 ag -1, GALR2 blocker 33*, GALR2 blk conf 18 and BLA inhib ctr 2.

Bioassay records (PubChem BioAssay)
